Source: PubChem BioAssay (Tox21)
Values joined by “and” are separate entries in the source; they are usually repeats but may differ in a detail not shown here. Equal entries are not always repeated. Records with an inconclusive call do not appear. Some structures have more than one record in an assay (separate samples or runs), and their calls can disagree. Active and inactive are the calls of the source. Calls come from the whole dose curve.

test: Nuclear factor erythroid 2-related factor 2/antioxidant responsive element (Nrf2/ARE) small molecule agonists: luciferase reporter gene qHTS assay in human keratinocytes (AID 1919969); details: KeratinoSens HaCaT ARE-luciferase, luminescence, 24 h; series mostly up to 92.4 µM; activity, positive = activation: at the top concentration; note: nearly all actives have a fitted effect of over 35% in size
% is set by controls: 0 for no effect and ±100 for the full control effect; potency is the fitted concentration of half-maximal effect.

Compound	activity, positive = activation	Potency
COc1ccc(NC(C)=O)cc1	-7.66% (inactive)	–
c1cnc2cc3c(cc2n1)C1CNCC3C1	3.65% [at 42.5 µM] (inactive)	–
OCc1c2ccccc2cc2ccccc12	16.3% (inactive)	–
Oc1ccc(Cl)cc1Sc1cc(Cl)ccc1O	–	15.3 µM (active) and inactive
CCCc1ccccc1	-3.74% (inactive)	–
CC(=O)CC(C)=O	0.779% (inactive)	–
C=CC(=O)OCCCCCC	-4.13% (inactive)	–
CC(C)(C)C(=O)OCOP(=O)(COCCn1cnc2c(N)ncnc21)OCOC(=O)C(C)(C)C	-0.127% [at 42.5 µM] (inactive)	–
Oc1ccc(C(c2ccc(O)cc2)C(Cl)(Cl)Cl)cc1	–	27.3 µM (active)
Nc1cc(S(=O)(=O)O)cc2cc(S(=O)(=O)O)cc(O)c12	–	inactive
N=C(N=C(N)N)N1CCOCC1	-3.99% [at 42.5 µM] (inactive)	–
Oc1c(Cl)ccc(Cl)c1Cl	-8.04% (inactive)	–
CC1=CC[C@@]23C[C@@H]1C(C)(C)[C@@H]2CC[C@H]3C	-1.23% (inactive)	–
O=C(O)c1cccc(C(F)(F)F)c1	10.4% (inactive)	–
CC(O)Cn1cnc2c1c(=O)n(C)c(=O)n2C (centres undefined)	-6.27% [at 42.5 µM] (inactive)	–
CN(C)CCOC(c1ccc(Cl)cc1)c1ccccn1 (centres undefined)	-0.485% [at 42.5 µM] (inactive)	–
O=C(O)c1cc(-c2ccccc2)nc2ccccc12	0.838% [at 42.5 µM] (inactive)	–
CC1(C)C(O)C(C)(C)C1O (centres undefined)	-6.41% (inactive)	–
Cc1ccc(N(C)C)cc1	-0.943% (inactive)	–
C/C=C/C(=O)CCCC	18.7% (inactive)	–

Compound	activity, positive = activation	Potency
CC(C)(c1ccc(O)cc1)c1ccc(O)cc1	–	inactive and 62.2 µM (active)
C=CCCCCCCCC	-3.95% (inactive)	–
CC(C)=O	-3.93% (inactive)	–
O=C(O)[C@@H]1[C@H]2C[C@H]3c4[nH]c5ccccc5c4CCN3C[C@@H]2CC[C@@H]1O	1.77% [at 42.5 µM] (inactive)	–
C=CC(C)CCC=C(C)C (centres undefined)	-3.85% (inactive)	–
O=C(O)C(=O)Nc1cccc(-c2nn[nH]n2)c1	-5.99% [at 42.5 µM] (inactive)	–
CN(C)N=Nc1ccccc1	-10.6% (inactive)	–
OCCOc1ccc(OCCO)cc1	9.36% (inactive)	–
CC1=C(CC(=O)O)c2cc(F)ccc2/C1=C\c1ccc(S(C)=O)cc1 (centres undefined)	0.959% [at 42.5 µM] (inactive)	–
CC(C)CCCCCCc1ccc(O)cc1	–	2.48 µM (active) and inactive
C=CCS(=O)(=O)O	-12.4% (inactive)	–
CCCCSCCCC	-6.89% (inactive)	–
CCNc1nc(N)nc(Cl)n1	-1.94% (inactive)	–
Cc1ccc(N)cc1[N+](=O)[O-]	-6.29% (inactive)	–
Cc1c(C)c2c(c(C)c1O)CCC(C)(COc1ccc(CC3SC(=O)NC3=O)cc1)O2 (centres undefined)	3.72% [at 42.5 µM] (inactive)	–
CCCC1O[C@@H]2C[C@H]3[C@@H]4CCC5=CC(=O)C=C[C@]5(C)[C@H]4[C@@H](O)C[C@]3(C)[C@]2(C(=O)CO)O1 (some centres undefined)	0.227% (inactive)	–
CC(C[N+](C)(C)C)OC(N)=O (centres undefined)	-11.7% [at 42.5 µM] (inactive)	–
O=C(O)CCCCCCCCCCCC(=O)O	9.92% (inactive)	–
COc1cc(C(=O)N2CCOCC2)cc(OC)c1OC	-4.99% [at 42.5 µM] (inactive)	–
